Experiments:
[1] = target: RNA polymerase II-associated factor 1 homolog (UniProt Q8N7H5); experiment: cross-link between two proteins; cross-linking mass spectrometry
[2] = target: Transcription elongation factor SPT6 (UniProt Q7KZ85); experiment: cross-link between two proteins; affinity purification or IP with mass spectrometry; cross-linking mass spectrometry

Row | Substance | listed as a hit [1] | listed as a hit [2]
1 | Transcription elongation factor SPT6, Q7KZ85 | yes | –
2 | DNA-directed RNA polymerase II subunit RPB1, P24928 | – | yes
